Screening data: PubChem, National Center for Advancing Translational Sciences (NCATS)
A selection: hits, their analogues and other compounds. The true share with any hit is near 10%.
CCT chaperon mod = cytosolic chaperonin activity modulation | purified chaperonin ATPase assay, HTRF ADP detection, 30 min | 0.3% of 360,000 active | activity change, % (concentration not given with the values), hits read low; in the data active = activity change below about -30%
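ATPase activity: ADP formed was measured by HTRF Transcreener (665/615 nm ratio) after 30 min at 37 deg C with 10 uM ATP. Compounds screened at one 76 uM concentration against 40 or 20 nM TRiC in Tris pH 7.4/KCl/MgCl2/DTT buffer.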
G9a inh = G9a (human) methyltransferase inhibition. Q96KQ7. G9a H3K9 monomethylation, AlphaScreen, 2 h. Potency, µM (titrated, usually from 102 µM), for inactives: at the highest dose activity, negative = inhibition, usual class: inhibitors. 8.8% of 350,000 active. AID 504332; also: potency is read from the fitted curve at half-maximal effect; nearly all actives have a fitted effect of over 75% in size
Target sequence (Q96KQ7 913-1193 limits assumed): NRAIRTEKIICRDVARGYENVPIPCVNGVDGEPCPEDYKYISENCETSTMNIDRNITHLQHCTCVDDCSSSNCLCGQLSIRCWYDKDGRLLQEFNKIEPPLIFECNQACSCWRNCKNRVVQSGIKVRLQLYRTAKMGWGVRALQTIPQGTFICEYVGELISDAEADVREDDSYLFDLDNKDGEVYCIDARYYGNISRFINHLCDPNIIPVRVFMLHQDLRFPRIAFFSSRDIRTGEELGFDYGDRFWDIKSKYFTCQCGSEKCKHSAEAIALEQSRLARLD
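AlphaScreen read-out: biotin-H3K9 peptide (500 nM) methylation by 20 nM enzyme with 20 uM SAM, 2 h at room temperature after 15 min compound preincubation; anti-monomethyl H3K9 antibody plus donor/acceptor beads, 10 min dark.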
PLK1 PBD block = PLK1 (human) polo-box domain binding inhibition. Plk1 PBD binding of FITC phosphopeptide, fluorescence polarization. Potency, µM, for the others: max response, negative = inhibition, hits mostly inhibitors. 2.8% of 360,000 active; also: potency is read from the fitted curve at half-maximal effect; series mostly up to about 57 µM; nearly all actives have a fitted effect of over 65% in size
VDR inh = vitamin D3 receptor (human) inhibition; P11473; VDR-SRC2-3 peptide fluorescence polarization, 2 h; Potency, µM, without a hit: max response, negative = inhibition, actives largely listed as inhibitors; 0.93% of 400,000 active; AID 504847; also: potency is read from the fitted curve at half-maximal effect
Target sequence (P11473 whole entry, looked up): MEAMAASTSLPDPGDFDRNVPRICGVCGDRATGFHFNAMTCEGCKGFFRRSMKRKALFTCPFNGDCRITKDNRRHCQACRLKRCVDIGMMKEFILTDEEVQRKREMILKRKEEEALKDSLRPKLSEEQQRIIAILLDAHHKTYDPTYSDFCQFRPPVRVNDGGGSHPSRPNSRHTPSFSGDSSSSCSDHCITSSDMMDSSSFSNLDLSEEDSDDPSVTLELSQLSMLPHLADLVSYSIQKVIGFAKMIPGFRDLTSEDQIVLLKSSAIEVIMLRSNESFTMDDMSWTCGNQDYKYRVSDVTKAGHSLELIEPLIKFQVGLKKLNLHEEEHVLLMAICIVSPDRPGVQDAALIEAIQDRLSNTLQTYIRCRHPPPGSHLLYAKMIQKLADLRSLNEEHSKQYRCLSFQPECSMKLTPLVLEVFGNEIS
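Compounds are added to VDR with labelled SRC2-3 coactivator peptide and held 2 h at room temperature. Inhibition of the VDR–peptide interaction is then read as a change in fluorescence polarization.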
MmCpn inh = inhibitors of Methanococcus maripaludis chaperonin TRiC (MmCpn). AID 504842. Potency, µM (doses to about 76.9 µM), without a hit: at the top dose activity, negative = inhibition, most hits filed as inhibitors. 0.031% of 330,000 active. purified Mm-Cpn ATPase, ADP Transcreener TR-FRET; also: potency is read from the fitted curve at half-maximal effect; nearly all actives have a fitted effect of over 80% in size
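Compound-treated chaperonin, 25 nM final, turns over 10 uM ATP at 37°C for 30 min following a 10 min preincubation; ADP generated competes with ADP-d2 for Eu-cryptate antibody, lowering FRET.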
Sfp PPTase inh = blocks B. subtilis Sfp PPTase activity | Q9F4F7 | Biochemical Sfp PPTase activity, qHTS | Potency, µM, for inactives: largest response in the series, negative = inhibition, most hits filed as inhibitors | 3.5% of 310,000 active | AID 1490;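 also: the enzyme is Sfp with the accession as filed and its product quenches rhodamine fluorescence; potency is read from the fitted curve at half-maximal effect; 0% = enzyme reaction without inhibitor and -100% = no enzyme wells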
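Fluorescence-quenching assay: 15 nM Sfp-PPTase preincubated 15 min at room temperature with compound, then 5 uM rhodamine-CoA and 12.5 uM BHQ-2-labelled YbbR peptide added. Fluorescence (ex 525/em 598 nm) read at start and after 30 min; difference gives rate.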
* = called active by the depositor; u = inconclusive; x = no result given; [ ] = another dose, or the depositor's remark. Unless noted, calls follow the shape of the dose curve; as a rule, active = well fitted curve in the direction sought with a large enough effect; inconclusive = small, poorly fitted or top-dose-only effect, or another doubt; inactive = no such curve, though single readings can be large; an effect the other way counts as inactive or inconclusive. Unless noted, % is scaled to controls: 0 for no effect and ±100 for the full control effect.

SMILES	CCT chaperon mod	G9a inh	PLK1 PBD block	VDR inh	MmCpn inh	Sfp PPTase inh
CCOc1ccccc1Nc1sc(C(=O)c2ccccc2)c(N)c1C(=O)Nc1ccc(F)cc1	x	u	x	11%	x	x
CN1CCN(c2ncc3nc(-c4ccccc4)c(=O)n(C4CC4)c3n2)CC1	x	13%[0.501 µM]	x	-5%	x	1%
Cc1sc(N)c(C(=O)c2cccc(C(F)(F)F)c2)c1C	x	x	x	25µM*	x	79µM*
O=C(Nc1nccs1)OCc1ccccc1	1	x	0%	0%	x	x
NC(=O)C1CCN(Cc2ccc(OCc3ccccc3)cc2)CC1	-1	10µM*	-6%	2%	-2%	-5%
COc1ccc(C(=O)Nc2ccc(NC(=O)Cc3ccccc3)cn2)cc1	-1	11µM*	3%	-12%	-1%	-2%
O=C1OC(c2ccc(F)cc2)=C/C1=C\c1ccc(O)cc1	1	35µM*	-29%	-10%	1%	-17%
Cc1c(C)n(C)c2ccc(C(=O)NCCCN3CCOCC3)cc12	-2	-13%	-9%	-18%	-3%	-1%
O=C(NCCOC(=O)C1COc2ccccc2O1)C1COc2ccccc2O1 (configuration not stated)	2	u	2%	5%	0%	13%
CCOC(=O)C1CCN(Cc2coc3c(Cl)cc(Cl)cc3c2=O)CC1	0	11µM*	-5%	-13%	-2%	u
CN(C)S(=O)(=O)c1ccc2c(c1)N(CC(=O)NCc1ccccc1)C(=O)C1CCCCN21 (configuration not stated)	x	5%[59 µM]	x	1%	x	x
CCOc1ccc(NC(=O)CN2CCN(Cc3ccccc3)S2(=O)=O)cc1	x	u	x	6%	x	x
CCCCCCCCCCCCCCCC(=O)N[C@H](CN1CCOCC1)[C@H](O)c1ccccc1	x	11%[59 µM]	x	0%	x	12%
CCCC1OC2CC3C4CCC5=CC(=O)C=CC5(C)C4C(O)CC3(C)[C@]2(C(=O)CO)O1 (some centres not stated)	x	-3%[2.33 µM]	x	-7%	x	11%
O=c1oc2ccccc2c(O)c1/C=C1\C=Nc2ccccc21	0	x	0.6µM*	-9%	-1%	-5%
Cc1cccc(N2CCN(S(=O)(=O)c3ccc(-c4coc(C)n4)cc3)CC2C)c1 (configuration not stated)	-1	25µM*	5%	2%	2%	2%
O=[N+]([O-])c1ccccc1S(=O)(=O)N1CCN(Cc2ccccc2)CC1	0	79µM*	-5%	-20%	-2%	-3%
Cc1cccc(-c2c3c(=O)n(C)c(=O)n(C)c3c3cnc4ccccc4n23)c1	x	1%[59 µM]	x	-6%	x	x
O=C(CCS(=O)(=O)c1ccccc1)Nc1ccc(Cl)cn1	0	45µM*	-13%	0%	2%	5%
CN(C)CCCNCCCCNC(=O)/C=N/O	2	5%[2.33 µM]	-16%	8%	3%	-15%
CN(C)/C=N/c1nc2nccc(-c3ccc(F)cc3)n2n1	-2	18%	-15%	-6%	-8%	-4%
COc1ccc([N+](=O)[O-])c2c1CCN2C(=O)CC[C@H](N)C(=O)O	x	x	x	4%	x	-14%
COc1ccc(-c2ccc([C@H]3[C@@H]4C=CCC[C@@]4(C)C(=O)N3Cc3ccccc3)c(F)c2)cc1	-1	-11%[12.7 µM]	-5%	-13%	-3%	32µM*
Oc1ccc(N2CCN(c3ccnc4cc(Cl)ccc34)CC2)cc1	1	8.9µM*	-9%	-9%	1%	u
CCOc1ccc(/C=N/OCC(=O)NCc2ccc3c(c2)OCO3)cc1OC	-3	40µM*	0%	0%	3%	19%
SMILES	CCT chaperon mod	G9a inh	PLK1 PBD block	VDR inh	MmCpn inh	Sfp PPTase inh
O=C(O)CCc1ccc(-c2ccc(Br)cc2)n1-c1ccc(O)cc1	0	45µM*	u	-1%	0%	11%
Cc1cc(NC(=O)CN2CCC(C)CC2)nc2c1c(=O)oc1ccccc12	x	5%[59 µM]	x	-22%	x	x
COc1cc(OC)c(NC(=O)CSc2cc(=O)n(C)c3ccc(Cl)cc23)cc1Cl	x	2%[59 µM]	x	-22%	x	x
C[C@@H]1NC(=O)c2cc([N+](=O)[O-])cc(I)c2OCC[C@@H](C(N)=O)NC(=O)[C@H](CCCCN)NC1=O	0	45µM*	-1%	1%	3%	-16%
CC1CCc2nc3ccc(S(=O)(=O)N4CCC(C(=O)NC(C)c5ccccc5)CC4)cc3c(C(=O)O)c2C1 (configuration not stated)	1	50µM*	u	5%	-1%	7%
COc1ccc(C(=O)NCc2nnnn2-c2ccc(C)c(C)c2)cc1	x	10%[59 µM]	x	5%	x	x
COc1ccccc1Cn1c(SCC(=O)C(C)(C)C)nc2ccccc2c1=O	x	-2%[59 µM]	x	17%	x	x
O=C(Nc1cc2c(cc1C(=O)c1ccccc1Cl)OCCO2)c1ccccc1	x	41%[59 µM]	x	4%	x	x
COc1ccc(C(=O)Nc2ccc3c(c2)OCCO3)cc1	0	4%[59 µM]	-8%	-6%	0%	13%
CC(=O)C1=C(O)C(=O)N(c2ccc(Br)cc2)C1c1cccc(F)c1 (configuration not stated)	-4	45µM*	-15%	-18%	-8%	13%
O=C(NCC(c1ccc(Cl)cc1)N1CCCCC1)c1ccccc1 (configuration not stated)	x	3%[59 µM]	x	4%	x	x
CC(C)CC(=O)NC(=S)Nc1cccc(NC(=O)c2ccccc2Cl)c1	1	7.9µM*	-15%	8%	-1%	-9%
COc1ccc(/C=C2\CCC(C3CCCC3)C2=O)cc1 (configuration not stated)	0	16%	-2%	-11%	2%	10%
O=S(=O)(N/N=C/c1ccccc1F)c1ccccc1	-1	u	15µM*	u	3%	14%
COc1ccc(NC(=O)Cn2cnc3c(oc4ccccc43)c2=O)cc1OC	x	3%[59 µM]	x	12%	x	x
CCOc1ccccc1NC(=O)C1CCN(S(=O)(=O)c2ccc(OC)c(OC)c2)CC1	0	40µM*	-10%	25%	1%	-7%
COc1ccc(C(=O)N2CCC[C@@]3(CCN(Cc4ccccc4OC)C3)C2)cc1	x	7%[12.7 µM]	x	u	x	6%
CCCSc1cc(NCCOC(C)=O)c([N+](=O)[O-])c2nonc12	-2	-28%	u	u	1%	-17%
CN1CCN(c2ccccc2NC(=O)c2ccc(-c3cccc(Cl)c3)o2)CC1	-1	35µM*	-3%	-10%	0%	-26%
CCN(CC)CC(=O)NN(Cc1ccccc1)c1ccccc1	-2	28µM*	3%	-28%	0%	-27%
COc1ccc(C2CC(c3ccccc3)=NN2C(=O)COC(=O)c2cccnc2)cc1 (configuration not stated)	0	18µM*	2%	-4%	-8%	-17%
COC(=O)c1ccccc1-n1c(CCC(=O)O)ccc1-c1ccc(F)cc1	-4	u	-1%	-12%	1%	-1%
CSCC[C@H](NC(=O)c1ccc(Br)o1)c1nnc2ccccn12	-1	12%	11µM*	u	-1%	17%
CN(C)c1cccc(C(=O)Nc2ccc(-c3nc4ccccc4s3)cc2)c1	x	1%[59 µM]	x	13%	x	x
